Results reported in the supplement of paper PMC10981050.
Where “and” joins values, the source holds several entries; their conditions need not be identical. Equal entries are not always repeated. Structures can show the parent of a compound that is named as a salt.

What was measured:
Experiment in all cases: cell viability relative to vehicle control; higher = less cytotoxic
Conditions in all cases: 10 µM
K562 = test system: K562
Procedure, shortened: (§1)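 Each screen used CRISPR-edited mutant and wild-type clones from four leukaemia lines. Compounds were acoustically dispensed at a single 10 µM dose, and CellTiter-Glo luminescence was read after 48 h with the supernatant first removed. Viability was analysed in Genedata Screener and given as percent of the on-plate vehicle control.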

MARIMO = test system: MARIMO
Procedure, shortened: as §1

MOLM14 = test system: MOLM14
Procedure, shortened: as §1

OCI-AML2 = test system: OCI-AML2
Procedure, shortened: as §1

Compound	cell viability (K562; SRSF2 genotype: SRSF2 P95H/wt)	cell viability (K562; SRSF2 genotype: SRSF2 wt/wt)	cell viability (MARIMO; SRSF2 genotype: SRSF2 P95H/wt)	cell viability (MARIMO; SRSF2 genotype: SRSF2 wt/wt)	cell viability (MOLM14; SRSF2 genotype: SRSF2 P95H/wt)	cell viability (MOLM14; SRSF2 genotype: SRSF2 wt/wt)	cell viability (OCI-AML2; SRSF2 genotype: P95H/wt)	cell viability (OCI-AML2; SRSF2 genotype: wt/wt)
CN1CCN(CCCNc2ncc(Cl)c(-c3cc4c(C(=O)NC5CC5)cccc4s3)n2)CC1	97.4% and 98.7%	93.2%	81.4%	85.8%	58.8%	79.9%	68.8%	72.7%
CCC(=O)NS(=O)(=O)c1ccc(-c2c(-c3ccccc3)noc2C)cc1 [Parecoxib]	100% and 96.7%	97.5%	101%	108%	101%	101%	88.3%	99.7%
OCc1ccccc1O[C@@H]1O[C@H](CO)[C@@H](O)[C@H](O)[C@H]1O [Salicin (Salicoside, Salicine)]	101% and 103%	110%	103%	106%	99.7%	104%	105%	112%
FC(F)(F)Oc1ccc(-c2ccc3nnc(C(F)(F)F)n3c2)cc1	91% and 96.6%	102%	95.7%	97.8%	95.2%	112%	89%	94.4%
Cc1cc(Nc2cc(Cl)nc(Oc3ccc([N+](=O)[O-])cc3)n2)n[nH]1 [Autophinib]	30.5% and 32.9%	31.3%	33.4%	53.3%	29.9%	14.5%	50%	47.9%
C[C@H]1[C@H](C)CC[C@]2(C(=O)O)CC[C@]3(C)C(=CC[C@@H]4[C@@]5(C)C[C@@H](O)[C@H](O)C(C)(C)[C@@H]5CC[C@]43C)[C@H]12 [Corosolic acid]	94.6% and 95.3%	93.5%	94.7%	107%	97.3%	96.1%	103%	99.7%
COc1cc(NS(=O)(=O)c2ccc(N)cc2)nc(OC)n1 [SulfadiMethoxine sodium]	106% and 100%	111%	100%	105%	106%	107%	102%	118%
CN1[C@@H]2CC[C@H]1C[C@@H](OC(c1ccccc1)c1ccccc1)C2 [Benztropine mesylate]	82.3% and 93.2%	87%	81.9%	91.2%	83.7%	100%	88%	79.9%
CCN1CCC[C@H]1CNC(=O)c1cc(S(N)(=O)=O)ccc1OC [Levosulpiride (Levogastrol)]	101% and 103%	108%	111%	104%	109%	107%	104%	93.6%
